Laboratory results from the supplement of paper PMC8866396.
± gives the standard deviation of the averaged measurements.

Experiments:
IL-6-GFP PC-9GR = experiment: cell viability (CCK-8 OD) relative to DMSO control (fraction of control); higher = more viable cells; conditions: compound concentration: 10 uM; treatment time: 48 h
Method in brief: (§1)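 PC-9 and PC-9GR lung cancer cells carrying a lentiviral construct that overexpresses IL-6-GFP were seeded in 96-well plates at 3000 cells/well. Every compound in a purchased 510-compound library was applied at a final 10 μM for 48 h, and a parallel set of plates was kept for GFP imaging. Cell viability was read by CCK-8 absorbance, taking each well's optical density as a ratio to the vehicle control well. Two independent replicates were run.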

IL-6-GFP PC-9 = experiment: as above; conditions: compound concentration: 10 uM; treatment time: 48 h
Method in brief: as §1

Structure (SMILES)	cell viability (IL-6-GFP PC-9GR)	cell viability (IL-6-GFP PC-9)
O=C(O)CCc1nc(-c2ccccc2)c(-c2ccccc2)o1 [Oxaprozin]	0.9414 ± 0.0067	0.543 ± 0.2
CCN(CC)Cc1cc(Nc2ccnc3cc(Cl)ccc23)ccc1O.Cl.Cl.O.O [Amodiaquine dihydrochloride dihydrate]	1.05 ± 0.011	0.756 ± 0.039
CCC(c1ccc(O)cc1)C(CC)c1ccc(O)cc1 (stereo unspecified) [Hexestrol]	1.28 ± 0.31	1.16 ± 0.15
Cc1cc(C(C)(C)C)cc(C)c1CC1=NCCN1 [Xylometazoline]	0.674 ± 0.26	1.08 ± 0.14
CC(C(=O)O)c1ccc2c(c1)CC(=O)c1ccccc1S2 (stereo unspecified) [Zaltoprofen]	0.953 ± 0.054	0.542 ± 0.067
CCC(=O)NS(=O)(=O)c1ccc(-c2c(-c3ccccc3)noc2C)cc1 [Parecoxib]	1.06 ± 0.1	1.26 ± 0.014
NC(CC(=O)N1CCn2c(nnc2C(F)(F)F)C1)Cc1cc(F)c(F)cc1F.O.O=P(O)(O)O (stereo unspecified) [Sitagliptin phosphate monohydrate]	0.836 ± 0.12	0.812 ± 0.47
Cc1cncc(CN2CCC(=C3c4ccc(Cl)cc4CCc4cccnc43)CC2)c1.O=C(O)/C=C/C(=O)O [Rupatadine Fumarate]	0.996 ± 0.05	1.16 ± 0.17
Cc1ccc(C2OC(CO)C(O)C(O)C2O)cc1Cc1ccc(-c2ccc(F)cc2)s1.Cc1ccc(C2OC(CO)C(O)C(O)C2O)cc1Cc1ccc(-c2ccc(F)cc2)s1.O (stereo unspecified) [Canagliflozin hemihydrate]	1.12 ± 0.2	0.932 ± 0.22
CCC1(O)C(=O)OCc2c1cc1n(c2=O)Cc2cc3c(CN(C)C)c(O)ccc3nc2-1.Cl (stereo unspecified) [Topotecan HCl]	0.451 ± 0.033	0.355 ± 0.11
CNC(=O)c1cc(Oc2ccc(NC(=O)Nc3ccc(Cl)c(C(F)(F)F)c3)c(F)c2)ccn1 [Regorafenib (BAY 73-4506)]	0.833 ± 0.029	0.476 ± 0.11
CC/C(=C(\c1ccccc1)c1ccc(OCCN(C)C)cc1)c1ccccc1.O=C(O)CC(O)(CC(=O)O)C(=O)O [Tamoxifen]	1.2165 ± 0.0005	0.589 ± 0.053
COc1cc2ncnc(Nc3ccc(F)c(Cl)c3)c2cc1OCCCN1CCOCC1 [Gefitinib (ZD1839)]	0.9 ± 0.06	0.664 ± 0.061
CN(C)CCOC(c1ccc(Cl)cc1)c1ccccn1.O=C(O)/C=C\C(=O)O (stereo unspecified) [CarbinoxaMine Maleate]	1.2 ± 0.26	1.07 ± 0.066
CCCCCCCCCCCC1=C(O)C(=O)C=C(O)C1=O [Embelin]	0.858 ± 0.075	1.12 ± 0.44
CC(C)(C)c1ccc(C(=O)CCCN2CCC(OC(c3ccccc3)c3ccccc3)CC2)cc1 [Ebastine]	0.62 ± 0.3	0.628 ± 0.031
CC1CC2C3CCC4=CC(=O)C=CC4(C)C3(F)C(O)CC2(C)C1(O)C(=O)CO (stereo unspecified) [Dexamethasone (DHAP)]	1.08 ± 0.058	0.732 ± 0.072
NCCNc1ccc(NCCN)c2c1C(=O)c1ccncc1C2=O.O=C(O)/C=C\C(=O)O.O=C(O)/C=C\C(=O)O [Pixantrone Maleate]	0.168 ± 0.39	0.3518 ± 0.00067
COc1cc(-c2coc3cc4c(c(OC)c3c2=O)OCO4)cc(OC)c1OC [Irisflorentin]	0.826 ± 0.2	1.04 ± 0.12
CN(C)c1cc(CNCC(C)(C)C)c(O)c2c1CC1CC3C(N(C)C)C(O)=C(C(N)=O)C(=O)C3(O)C(O)=C1C2=O.Cc1ccc(S(=O)(=O)O)cc1 (stereo unspecified) [Omadacycline tosylate]	1.02 ± 0.039	1.3 ± 0.11
CC(C)(O)CNc1nc(Nc2ccnc(C(F)(F)F)c2)nc(-c2cccc(C(F)(F)F)n2)n1 [Enasidenib (AG-221)]	1.25 ± 0.65	1.03 ± 0.018
O=C(Nc1ccc(O)cc1)c1ccccc1O [Osalmid]	1.3 ± 0.45	1.25 ± 0.1
CNC(=O)c1c(C)oc2cc(Oc3ncnc4cc(OC)c(OC)cc34)ccc12 [Fruquintinib]	1.04 ± 0.12	1.12 ± 0.08
CCN1CCN(Cc2ccc(Nc3ncc(F)c(-c4cc(F)c5nc(C)n(C(C)C)c5c4)n3)nc2)CC1.CS(=O)(=O)O	0.42 ± 0.27	0.415 ± 0.016
CCC(C)n1ncn(-c2ccc(N3CCN(c4ccc(OCC5COC(Cn6cncn6)(c6ccc(Cl)cc6Cl)O5)cc4)CC3)cc2)c1=O (stereo unspecified) [Itraconazole]	0.797 ± 0.19	0.269 ± 0.17
Cc1cn(-c2cc(NC(=O)c3ccc(C)c(Nc4nccc(-c5cccnc5)n4)c3)cc(C(F)(F)F)c2)cn1 [Nilotinib (AMN-107)]	1.22 ± 0.089	1.135 ± 0.0089
COC(c1ccccc1)(c1ccccc1)C(Oc1nc(C)cc(C)n1)C(=O)O (stereo unspecified) [Ambrisentan]	1.22 ± 0.077	1.25 ± 0.37
COc1cc(C2Oc3cc(C4Oc5cc(O)cc(O)c5C(=O)C4O)ccc3OC2CO)ccc1O (stereo unspecified) [Silibinin]	1.36 ± 0.07	1.15 ± 0.099
